{"source": "the supplement of paper PMC10849652", "note": "About 8,800 targets were measured; listed, in parts, are those with a hit and a random draw of the rest. About 0.5% of all pairs of compound and target were hits. A number with no mark means an inactive call."}
{"compound": "O=C(CCCCCCC(=O)Nc1ccccc1)NO [vorinostat]", "experiment": "log2 fold change, soluble protein after heating vs DMSO (PISA); higher = thermal stabilisation; K562 lysate, 10 uM; active = over 0.2 and 3.5 SD of the protein, either way, in both replicates (recomputed)", "outline": "(§1)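 The values are log-two fold changes in thermal stability compared with solvent controls and come from duplicates. They were obtained by TMTpro 16plex LC-MS/MS, with channel sums equalised, on the supernatant after 21,000xg for 90 min. That supernatant came from crude K562 extract at 1 mg/mL protein treated with 10 μM compound for 30 min, heated for 3 min across 48°C-58°C, pooled and brought to 0.5% NP-40 at 4°C.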"}
{"target": "TANGO6 (UniProt Q9C0B7)", "log2 fold change": "-0.389 (active)"}
{"target": "SUZ12 (UniProt Q15022)", "log2 fold change": -0.156}
{"target": "STAR (UniProt P49675)", "sequence (P49675 whole entry, looked up)": "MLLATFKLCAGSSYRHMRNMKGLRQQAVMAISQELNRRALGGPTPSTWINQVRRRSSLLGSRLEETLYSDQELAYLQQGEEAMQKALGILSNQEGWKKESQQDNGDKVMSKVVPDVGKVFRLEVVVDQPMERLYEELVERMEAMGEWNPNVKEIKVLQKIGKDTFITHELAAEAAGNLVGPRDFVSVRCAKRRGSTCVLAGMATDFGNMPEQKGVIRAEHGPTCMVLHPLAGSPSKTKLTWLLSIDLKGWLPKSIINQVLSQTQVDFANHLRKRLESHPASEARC", "log2 fold change": -0.044}
{"target": "SNAP23 (UniProt O00161)", "log2 fold change": 0.052}
{"target": "SMG7 (UniProt Q92540)", "log2 fold change": -0.053}
{"target": "SNRPD2 (UniProt K7EJB5)", "log2 fold change": "0.493 (active)"}
{"target": "TARBP1 (UniProt Q13395)", "log2 fold change": "-0.608 (active)"}
{"target": "SRGN (UniProt P10124)", "log2 fold change": 0.132}
{"target": "SH3BP2 isoform 4 (UniProt P78314)", "sequence (P78314 whole entry, looked up)": "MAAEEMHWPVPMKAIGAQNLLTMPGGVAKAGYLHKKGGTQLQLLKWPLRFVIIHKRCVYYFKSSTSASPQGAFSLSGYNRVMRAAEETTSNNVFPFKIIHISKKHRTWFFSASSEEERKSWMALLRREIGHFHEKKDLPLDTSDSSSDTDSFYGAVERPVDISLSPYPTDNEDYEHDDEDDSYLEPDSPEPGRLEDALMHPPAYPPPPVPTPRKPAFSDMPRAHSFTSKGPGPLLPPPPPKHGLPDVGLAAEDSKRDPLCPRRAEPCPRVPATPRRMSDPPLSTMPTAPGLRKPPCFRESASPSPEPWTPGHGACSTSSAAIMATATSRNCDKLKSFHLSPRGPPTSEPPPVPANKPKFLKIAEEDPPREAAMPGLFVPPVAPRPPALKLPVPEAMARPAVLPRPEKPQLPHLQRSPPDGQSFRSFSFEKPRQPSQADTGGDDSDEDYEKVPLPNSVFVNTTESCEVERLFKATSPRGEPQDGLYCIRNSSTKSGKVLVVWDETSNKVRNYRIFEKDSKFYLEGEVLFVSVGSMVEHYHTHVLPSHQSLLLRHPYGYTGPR", "log2 fold change": -0.27}
{"target": "SH3GL3 isoform 3 (UniProt Q99963)", "log2 fold change": -0.091}
{"target": "SMC6 (UniProt Q96SB8)", "sequence (Q96SB8 whole entry, looked up)": "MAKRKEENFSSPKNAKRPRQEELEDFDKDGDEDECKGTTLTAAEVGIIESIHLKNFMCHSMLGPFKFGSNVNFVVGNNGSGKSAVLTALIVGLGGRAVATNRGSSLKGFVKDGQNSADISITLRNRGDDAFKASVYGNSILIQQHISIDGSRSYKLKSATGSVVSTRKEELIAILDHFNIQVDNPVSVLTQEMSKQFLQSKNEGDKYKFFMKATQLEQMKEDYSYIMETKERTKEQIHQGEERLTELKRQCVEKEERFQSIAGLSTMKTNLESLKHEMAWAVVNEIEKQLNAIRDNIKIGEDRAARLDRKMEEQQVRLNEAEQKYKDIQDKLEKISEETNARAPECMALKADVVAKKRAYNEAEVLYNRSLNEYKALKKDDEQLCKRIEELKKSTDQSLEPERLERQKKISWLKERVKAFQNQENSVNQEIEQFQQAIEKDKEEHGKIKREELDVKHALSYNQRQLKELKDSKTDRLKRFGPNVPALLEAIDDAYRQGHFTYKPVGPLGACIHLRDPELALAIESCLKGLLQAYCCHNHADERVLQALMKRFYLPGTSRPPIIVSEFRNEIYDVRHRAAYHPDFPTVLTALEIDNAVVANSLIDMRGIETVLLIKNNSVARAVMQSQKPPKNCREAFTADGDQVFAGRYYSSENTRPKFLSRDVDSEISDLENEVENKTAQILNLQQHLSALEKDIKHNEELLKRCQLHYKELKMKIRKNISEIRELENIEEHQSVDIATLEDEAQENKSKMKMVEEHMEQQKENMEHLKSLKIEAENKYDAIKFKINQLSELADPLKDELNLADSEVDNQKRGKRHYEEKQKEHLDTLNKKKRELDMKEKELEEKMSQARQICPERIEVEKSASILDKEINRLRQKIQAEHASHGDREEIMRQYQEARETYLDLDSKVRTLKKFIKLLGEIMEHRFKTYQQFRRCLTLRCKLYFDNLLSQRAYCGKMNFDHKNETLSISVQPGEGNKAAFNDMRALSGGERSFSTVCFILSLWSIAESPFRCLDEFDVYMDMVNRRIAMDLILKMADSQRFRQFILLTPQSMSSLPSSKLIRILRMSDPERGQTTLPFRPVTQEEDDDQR", "log2 fold change": "-0.245 (active)"}
{"target": "SHC1 isoform 6 (UniProt P29353)", "log2 fold change": 0.025}
{"target": "SNUPN (UniProt O95149)", "log2 fold change": -0.037}
{"target": "SYF2 (UniProt O95926)", "log2 fold change": 0.092}
{"target": "STARD3 isoform 3 (UniProt Q14849)", "sequence (Q14849 whole entry, looked up)": "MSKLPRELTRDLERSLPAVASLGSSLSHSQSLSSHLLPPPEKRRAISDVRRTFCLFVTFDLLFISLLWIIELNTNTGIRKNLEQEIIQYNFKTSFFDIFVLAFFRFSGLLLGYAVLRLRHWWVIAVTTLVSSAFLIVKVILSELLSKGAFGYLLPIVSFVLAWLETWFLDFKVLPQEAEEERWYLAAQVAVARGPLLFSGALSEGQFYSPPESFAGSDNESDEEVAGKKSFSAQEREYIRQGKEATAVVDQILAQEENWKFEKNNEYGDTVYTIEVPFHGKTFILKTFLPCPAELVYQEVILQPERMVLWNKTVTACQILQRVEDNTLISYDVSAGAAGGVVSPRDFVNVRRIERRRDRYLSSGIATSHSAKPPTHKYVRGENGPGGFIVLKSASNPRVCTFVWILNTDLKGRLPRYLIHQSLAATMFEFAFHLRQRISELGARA", "log2 fold change": 0.065}
{"target": "TADA3 (UniProt O75528)", "log2 fold change": "-0.289 (active)"}
{"target": "STK26 (UniProt Q9P289)", "log2 fold change": -0.032}
{"target": "SMN1 (UniProt Q16637)", "log2 fold change": "-0.278 (active)"}
{"target": "SLC7A5 (UniProt Q01650)", "log2 fold change": 0.109}
{"target": "SFN (UniProt P31947)", "sequence (P31947 whole entry, looked up)": "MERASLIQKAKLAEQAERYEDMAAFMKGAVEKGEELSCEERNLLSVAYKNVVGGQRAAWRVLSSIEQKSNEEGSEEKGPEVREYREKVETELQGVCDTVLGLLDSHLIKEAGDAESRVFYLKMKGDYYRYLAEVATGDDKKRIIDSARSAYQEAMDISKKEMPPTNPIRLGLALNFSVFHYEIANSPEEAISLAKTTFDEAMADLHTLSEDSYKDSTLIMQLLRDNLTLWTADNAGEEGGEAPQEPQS", "log2 fold change": 0.107}
{"target": "SLC40A1 (UniProt Q9NP59)", "log2 fold change": 0.046}
{"target": "SH3BGRL2 (UniProt Q9UJC5)", "sequence (Q9UJC5 whole entry, looked up)": "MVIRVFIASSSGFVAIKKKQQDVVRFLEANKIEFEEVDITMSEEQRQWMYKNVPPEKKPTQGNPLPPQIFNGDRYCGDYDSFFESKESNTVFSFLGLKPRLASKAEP", "log2 fold change": 0.153}
{"target": "SLC30A9 (UniProt Q6PML9)", "sequence (Q6PML9 whole entry, looked up)": "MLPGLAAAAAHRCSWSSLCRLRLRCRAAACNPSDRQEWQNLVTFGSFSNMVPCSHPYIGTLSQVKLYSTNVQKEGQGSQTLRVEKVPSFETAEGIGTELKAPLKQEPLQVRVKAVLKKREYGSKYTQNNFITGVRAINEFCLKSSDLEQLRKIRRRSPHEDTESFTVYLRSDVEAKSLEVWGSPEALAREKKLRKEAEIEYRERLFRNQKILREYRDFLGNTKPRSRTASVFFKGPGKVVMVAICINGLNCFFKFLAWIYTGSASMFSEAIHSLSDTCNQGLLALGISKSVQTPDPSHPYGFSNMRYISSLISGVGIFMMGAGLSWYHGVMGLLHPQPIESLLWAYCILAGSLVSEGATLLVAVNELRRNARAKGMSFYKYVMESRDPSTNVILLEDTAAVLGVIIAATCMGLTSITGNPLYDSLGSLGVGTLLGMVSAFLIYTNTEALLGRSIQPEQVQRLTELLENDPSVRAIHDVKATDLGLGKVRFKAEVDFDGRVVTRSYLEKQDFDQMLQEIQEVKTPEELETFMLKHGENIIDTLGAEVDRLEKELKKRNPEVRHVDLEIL", "log2 fold change": 0.071}
{"target": "SOAT1 (UniProt P35610)", "log2 fold change": 0.005}
{"target": "SND1 (UniProt Q7KZF4)", "log2 fold change": "-0.414 (active)"}
{"target": "SLC38A1 (UniProt Q9H2H9)", "sequence (Q9H2H9 whole entry, looked up)": "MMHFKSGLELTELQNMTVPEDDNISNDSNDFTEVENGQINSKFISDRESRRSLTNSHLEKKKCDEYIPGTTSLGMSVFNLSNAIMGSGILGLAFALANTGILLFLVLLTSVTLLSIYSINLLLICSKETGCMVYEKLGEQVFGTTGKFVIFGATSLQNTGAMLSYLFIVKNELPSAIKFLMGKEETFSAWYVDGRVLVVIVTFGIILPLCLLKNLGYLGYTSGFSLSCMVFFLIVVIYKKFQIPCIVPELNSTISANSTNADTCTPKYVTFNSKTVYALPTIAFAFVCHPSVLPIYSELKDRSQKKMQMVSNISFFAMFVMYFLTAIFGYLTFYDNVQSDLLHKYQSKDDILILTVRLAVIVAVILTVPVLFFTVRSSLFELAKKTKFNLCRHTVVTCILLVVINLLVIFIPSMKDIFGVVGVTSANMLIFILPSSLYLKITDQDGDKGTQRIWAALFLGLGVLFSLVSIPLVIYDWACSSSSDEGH", "log2 fold change": 0.099}
{"target": "TAF9 (UniProt Q16594)", "log2 fold change": -0.099}
{"target": "SLC29A2 (UniProt Q14542)", "log2 fold change": 0.139}
{"target": "SKA3 (UniProt Q8IX90)", "log2 fold change": "-0.247 (active)"}
{"target": "STK3 isoform 2 (UniProt Q13188)", "sequence (Q13188 whole entry, looked up)": "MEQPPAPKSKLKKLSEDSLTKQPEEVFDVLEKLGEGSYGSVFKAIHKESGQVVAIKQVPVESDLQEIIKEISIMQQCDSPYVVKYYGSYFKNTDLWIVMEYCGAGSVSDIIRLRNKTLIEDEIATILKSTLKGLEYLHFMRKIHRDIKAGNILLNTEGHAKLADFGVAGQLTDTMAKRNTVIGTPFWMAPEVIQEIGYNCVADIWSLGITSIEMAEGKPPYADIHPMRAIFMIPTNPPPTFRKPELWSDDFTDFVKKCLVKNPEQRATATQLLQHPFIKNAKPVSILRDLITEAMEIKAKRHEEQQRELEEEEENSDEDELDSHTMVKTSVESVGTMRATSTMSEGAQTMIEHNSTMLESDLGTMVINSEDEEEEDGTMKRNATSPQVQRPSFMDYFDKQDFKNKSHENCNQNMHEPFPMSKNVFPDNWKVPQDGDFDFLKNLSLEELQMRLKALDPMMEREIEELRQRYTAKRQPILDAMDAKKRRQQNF", "log2 fold change": -0.05}
{"target": "SPAG5 (UniProt Q96R06)", "log2 fold change": "-0.298 (active)"}
{"target": "SPPL2A (UniProt Q8TCT8)", "log2 fold change": -0.106}
{"target": "SLC27A2 (UniProt O14975)", "log2 fold change": -0.237}
{"target": "SSNA1 (UniProt O43805)", "sequence (O43805 whole entry, looked up)": "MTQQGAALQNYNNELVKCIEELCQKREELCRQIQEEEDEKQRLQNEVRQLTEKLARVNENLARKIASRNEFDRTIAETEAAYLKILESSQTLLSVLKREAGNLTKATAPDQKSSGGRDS", "log2 fold change": "-0.34 (active)"}
{"target": "SLC12A6 (UniProt Q9UHW9)", "log2 fold change": 0.15}
{"target": "SFR1 isoform 2 (UniProt Q86XK3)", "log2 fold change": -0.074}
{"target": "SLC16A1 (UniProt P53985)", "log2 fold change": "-0.62 (active)"}
{"target": "TAF6L (UniProt Q9Y6J9)", "log2 fold change": -0.086}
{"target": "SLC30A6 isoform 2 (UniProt Q6NXT4)", "sequence (Q6NXT4 whole entry, looked up)": "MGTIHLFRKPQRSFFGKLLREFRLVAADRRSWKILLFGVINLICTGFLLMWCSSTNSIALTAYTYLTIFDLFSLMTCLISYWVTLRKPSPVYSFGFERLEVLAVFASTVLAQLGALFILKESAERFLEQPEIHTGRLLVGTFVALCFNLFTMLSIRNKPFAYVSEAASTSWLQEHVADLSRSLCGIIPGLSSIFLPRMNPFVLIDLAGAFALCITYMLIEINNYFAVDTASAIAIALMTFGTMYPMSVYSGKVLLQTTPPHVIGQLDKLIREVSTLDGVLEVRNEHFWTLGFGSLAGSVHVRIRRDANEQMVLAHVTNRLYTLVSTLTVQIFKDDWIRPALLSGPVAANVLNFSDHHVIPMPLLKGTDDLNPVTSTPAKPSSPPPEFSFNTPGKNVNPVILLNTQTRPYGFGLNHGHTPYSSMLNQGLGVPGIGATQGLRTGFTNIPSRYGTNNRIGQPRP", "log2 fold change": 0.11}
{"compound": "O=C(O)c1ccc2c(c1)nc(Nc1cccc(Cl)c1)c1ccncc12 [silmitasertib]", "experiment": "log2 fold change, soluble protein after heating vs DMSO (PISA); higher = thermal stabilisation; K562 lysate, 10 uM; active = over 0.2 and 3.5 SD of the protein, either way, in both replicates (recomputed)", "outline": "as §1"}
{"target": "TANGO6 (UniProt Q9C0B7)", "log2 fold change": 0.019}
{"target": "SUZ12 (UniProt Q15022)", "log2 fold change": 0.023}
{"target": "STAR (UniProt P49675)", "log2 fold change": -0.028}
{"target": "SNAP23 (UniProt O00161)", "log2 fold change": -0.067}
{"target": "SMG7 (UniProt Q92540)", "log2 fold change": 0.027}
{"target": "SNRPD2 (UniProt K7EJB5)", "log2 fold change": 0.056}
{"target": "TARBP1 (UniProt Q13395)", "log2 fold change": 0.097}
{"target": "SRGN (UniProt P10124)", "log2 fold change": -0.123}
{"target": "SH3BP2 isoform 4 (UniProt P78314)", "log2 fold change": 0.092}
{"target": "SH3GL3 isoform 3 (UniProt Q99963)", "log2 fold change": 0.028}
{"target": "SMC6 (UniProt Q96SB8)", "log2 fold change": -0.022}
{"target": "SHC1 isoform 6 (UniProt P29353)", "log2 fold change": -0.017}
{"target": "SNUPN (UniProt O95149)", "log2 fold change": 0.142}
{"target": "SYF2 (UniProt O95926)", "log2 fold change": -0.059}
{"target": "STARD3 isoform 3 (UniProt Q14849)", "log2 fold change": 0.047}
{"target": "TADA3 (UniProt O75528)", "log2 fold change": -0.021}
{"target": "STK26 (UniProt Q9P289)", "log2 fold change": 0.035}
{"target": "SMN1 (UniProt Q16637)", "log2 fold change": 0.035}
{"target": "SLC7A5 (UniProt Q01650)", "log2 fold change": -0.04}
{"target": "SFN (UniProt P31947)", "log2 fold change": -0.032}
{"target": "SLC40A1 (UniProt Q9NP59)", "log2 fold change": 0}
{"target": "SH3BGRL2 (UniProt Q9UJC5)", "log2 fold change": -0.011}
{"target": "SLC30A9 (UniProt Q6PML9)", "log2 fold change": -0.058}
{"target": "SOAT1 (UniProt P35610)", "log2 fold change": 0}
{"target": "SND1 (UniProt Q7KZF4)", "log2 fold change": 0.048}
{"target": "SLC38A1 (UniProt Q9H2H9)", "log2 fold change": 0}
{"target": "TAF9 (UniProt Q16594)", "log2 fold change": -0.011}
{"target": "SLC29A2 (UniProt Q14542)", "log2 fold change": 0.117}
{"target": "SKA3 (UniProt Q8IX90)", "log2 fold change": 0}
{"target": "STK3 isoform 2 (UniProt Q13188)", "log2 fold change": 0.022}
{"target": "SPAG5 (UniProt Q96R06)", "log2 fold change": 0.042}
{"target": "SPPL2A (UniProt Q8TCT8)", "log2 fold change": -0.069}
{"target": "SLC27A2 (UniProt O14975)", "log2 fold change": 0.08}
{"target": "SSNA1 (UniProt O43805)", "log2 fold change": 0}
{"target": "SLC12A6 (UniProt Q9UHW9)", "log2 fold change": -0.045}
{"target": "SFR1 isoform 2 (UniProt Q86XK3)", "log2 fold change": 0.023}
{"target": "SLC16A1 (UniProt P53985)", "log2 fold change": -0.012}
{"target": "TAF6L (UniProt Q9Y6J9)", "log2 fold change": 0.013}
{"target": "SLC30A6 isoform 2 (UniProt Q6NXT4)", "log2 fold change": 0.01}
